# HP1b chromo inh: HTS for Inhibitors of HP1-beta Chromodomain Interactions with Methylated Histone Tails; Chromobox protein homolog 1 (Homo sapiens), P83916; AlphaScreen HP1-beta / biotin-H3K9me3 peptide binding; Potency, µM (titrated, usually from 114 µM), without a hit: top-dose activity change, negative = inhibition, most hits filed as inhibitors; hit rate 0.56% among 390,000; AID 540317, 2011; further: nearly all actives have a fitted effect of over 70% in size
#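 Compound inhibition of the preformed complex between 50 nM HP1-beta and 50 nM biotinylated H3K9me3 peptide was read by AlphaScreen. Buffer was PBS pH 7.4 with 0.01% Tween-20. Incubations ran 30 min at room temperature, with 10 ug/mL donor/acceptor beads.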
# Sfp PPTase inh: qHTS Assay for Inhibitors of Bacillus subtilis Sfp phosphopantetheinyl transferase (PPTase) | hit rate 3.5% among 310,000 | AID 1490, 2009 | Biochemical Sfp PPTase activity, qHTS | 4'-phosphopantetheinyl transferase ffp (Bacillus subtilis), Q9F4F7 | Potency, µM, for inactives: largest response in the series, negative = inhibition, usual class: inhibitors;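 further: the enzyme is Sfp with the accession as filed and its product quenches rhodamine fluorescence; 0% = enzyme reaction without inhibitor and -100% = no enzyme wells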
#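 Sfp 15 nM + cpd, 15 min RT; start w/ rhodamine-CoA 5 uM, BHQ-2-YbbR 12.5 uM (final); 50 mM Hepes pH 7.6, 10 mM MgCl2, 0.01% NP-40, 0.01% BSA; read 525/598 nm at 0 and 30 min.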
# L3MBTL1 block: qHTS Assay for the Inhibitors of L3MBTL1; Lethal(3)malignant brain tumor-like protein 1 (Homo sapiens), Q9Y468; AlphaScreen L3MBTL1–H3K9me1 peptide binding; Potency, µM (series often up to 57.1 µM), without a hit: at the top dose activity, negative = inhibition, hits mostly inhibitors; hit rate 0.66% among 230,000; AID 485360, 2010; further: on the % scale 0 is the no-effect control and ±100 the full control effect; nearly all actives have a fitted effect of over 60% in size
# Target sequence (Q9Y468 whole entry, looked up): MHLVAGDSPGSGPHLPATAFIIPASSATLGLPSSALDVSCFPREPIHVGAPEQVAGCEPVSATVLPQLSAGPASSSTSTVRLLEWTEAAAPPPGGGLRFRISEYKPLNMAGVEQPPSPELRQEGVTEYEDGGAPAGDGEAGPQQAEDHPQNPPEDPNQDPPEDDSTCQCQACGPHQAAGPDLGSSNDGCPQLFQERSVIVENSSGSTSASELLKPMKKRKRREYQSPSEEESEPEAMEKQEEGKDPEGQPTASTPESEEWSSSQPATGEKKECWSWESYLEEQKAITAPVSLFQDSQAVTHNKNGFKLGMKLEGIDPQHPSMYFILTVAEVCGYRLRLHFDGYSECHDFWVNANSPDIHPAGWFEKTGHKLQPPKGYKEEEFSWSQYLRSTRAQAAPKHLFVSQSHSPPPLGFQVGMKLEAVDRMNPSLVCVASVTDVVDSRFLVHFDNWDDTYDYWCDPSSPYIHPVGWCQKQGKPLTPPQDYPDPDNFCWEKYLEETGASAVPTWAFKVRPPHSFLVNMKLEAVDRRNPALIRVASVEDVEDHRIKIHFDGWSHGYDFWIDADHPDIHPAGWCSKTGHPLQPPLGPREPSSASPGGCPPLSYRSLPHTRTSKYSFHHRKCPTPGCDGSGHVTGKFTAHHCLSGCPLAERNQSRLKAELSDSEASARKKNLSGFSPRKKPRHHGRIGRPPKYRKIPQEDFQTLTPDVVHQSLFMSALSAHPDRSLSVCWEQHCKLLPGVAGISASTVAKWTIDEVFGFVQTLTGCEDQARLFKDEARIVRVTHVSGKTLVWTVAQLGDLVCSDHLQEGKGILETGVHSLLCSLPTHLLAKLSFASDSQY
#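 Displacement of a biotinylated histone H3(1-15) peptide monomethylated at Lys9 (75 nM) from L3MBTL1 (50 nM) was measured by AlphaScreen after a 30 min room-temperature compound incubation; cefsulodin titration served as intraplate control.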
# G9a inh: qHTS Assay for Inhibitors of Histone Lysine Methyltransferase G9a; Histone-lysine N-methyltransferase EHMT2 (Homo sapiens), Q96KQ7; G9a H3K9 monomethylation, AlphaScreen, 2 h; Potency, µM (titrated, usually from 102 µM), for inactives: at the highest dose activity, negative = inhibition, most hits filed as inhibitors; hit rate 8.8% among 350,000; further: on the % scale 0 is the no-effect control and ±100 the full control effect; nearly all actives have a fitted effect of over 75% in size
#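 Using a bead-based AlphaScreen, monomethylated H3K9 product from 2 h room-temperature reactions (G9a 20 nM, peptide 500 nM, SAM 20 uM) was detected with 0.5 ug/mL rabbit anti-H3K9me1 antibody.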
# JMJD2A Tudor inh: qHTS Assay for Inhibitors of JMJD2A-Tudor Domain; Lysine-specific demethylase 4A (Homo sapiens), O75164; AlphaScreen JMJD2A-Tudor / H3K4me3 peptide binding; Potency, µM (top dose mostly 114 µM), for the others: at the highest dose activity change, negative = inhibition, most hits filed as inhibitors; hit rate 4.4% among 390,000; further: on the % scale 0 is the no-effect control and ±100 the full control effect; nearly all actives have a fitted effect of over 50% in size
# BAZ2B block: qHTS Assay for Inhibitors of BAZ2B | Potency, µM (highest dose often 114 µM), for inactives: top-dose activity change, negative = inhibition, actives largely listed as inhibitors | hit rate 4.4% among 360,000 | AlphaScreen BAZ2B-H3K14Ac peptide displacement | Bromodomain adjacent to zinc finger domain protein 2B (Homo sapiens), Q9UIF8; further: on the % scale 0 is the no-effect control and ±100 the full control effect; nearly all actives have a fitted effect of over 60% in size
#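 BAZ2B 50 nM plus b-H3(5-23)K14Ac 50 nM, PBS pH 7.4/0.01% Tween-20, 30 min RT; compound added (max 110 uM), 30 min RT; streptavidin donor/Ni-chelate acceptor beads 10 ug/mL final, 20 min dark; AlphaScreen read.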
# * marks the source's active call; other numbers are inactive results; u = inconclusive; x = not tested or not shown; [ ] = another dose, or the depositor's remark. An excerpt weighted towards active compounds, which were near 12% of everything screened. The call rests on the fitted dose curve; in most records, active means well fitted curve in the direction sought with a large enough effect; inconclusive means small, poorly fitted or top-dose-only effect, or another doubt; inactive means no such curve, though single readings can be large; an effect the other way counts as inactive or inconclusive. Potency means the concentration at half of the fitted maximal effect.
SMILES,HP1b chromo inh,Sfp PPTase inh,L3MBTL1 block,G9a inh,JMJD2A Tudor inh,BAZ2B block
COc1ccc(S(=O)(=O)Nc2ccc(N(C)C(C)=O)cc2)cc1,16%,9%,x,21%[59 µM],-19%,11%
CCCCn1c(N)c(N(CCOC)C(=O)CSCc2c(C)noc2C)c(=O)[nH]c1=O,34%,18%,x,-3%,-10%,-17%
Cc1cc(OCCn2cncn2)ccc1[N+](=O)[O-],34%,-2%,1%,x,-4%,7%
CCOc1ccccc1NC(=O)CC1SC(=N)N(c2ccccc2)C1=O (configuration not stated),x,-5%,6%,6%,x,-10%
CCn1nc(-c2ccccc2C)nc2c(=O)n(C)c(=O)nc1-2,17%[57 µM],x,x,x,-14%[57.1 µM],x
COc1ccc(CC(=O)Nc2ccc(/C(C)=N/NC(=O)c3ccc(OC)cc3OC)cc2)cc1,43%,-1%,x,10%,-8%,-14%
CCSc1ncccc1-c1nc2ccccc2[nH]1,x,2%,1%,-9%[59 µM],-6%,8%
COc1cc2ncnc(NCc3ccccc3)c2cc1OC,55%,-11%,-7%,71µM*,-15%[11.4 µM],10%
CCN(CC)c1ccc(NC(=O)c2ccc3c(c2)OCO3)cc1,u,-17%,x,6.3µM*,u,45µM*
Cc1cccc(C)c1Nc1oc(-c2ccccc2)nc1-c1ccccc1,x,-28%,x,x,x,x
O=C(O)c1cccc(NC(=S)NC(=O)c2ccc3ccccc3c2)c1,15%,8%,x,56µM*,-30%,-28%
COc1ccc(OC)c(C2C(C#N)=C(N)Oc3cc(C)[nH]c(=O)c32)c1 (configuration not stated),31%,0%,5%,7%[2.33 µM],u,-3%
CC(C)(C)OC(=O)N1CCC(c2c(C(=O)NCCN3CCOCC3)cnn2-c2ccc(F)cc2F)CC1,46%,x,x,-7%[59 µM],3%,7%[57.1 µM]
O=C(c1ccc([N+](=O)[O-])cc1)N1CCN(C(=O)c2ccco2)CC1,-7%,14%,0%,4%,-22%,-23%
CCOC(=O)c1c(C)oc2nc(C)nc(NCC3CCN(Cc4cccc(Cl)c4)CC3)c12,-6%,x,x,0%[59 µM],-28%,1%[57.1 µM]
O=C(Cc1ccsc1)N1CCc2c([nH]c3ccccc23)C1c1ccccn1 (configuration not stated),17%,-15%,-29%,50µM*,u,-31%
Cc1cccc(N/N=C2/COC(C)(C)CC2=O)c1,9%,-3%,-9%,79µM*,-27%,u
O=[N+]([O-])c1cccc(-c2nnc3cccc(Cl)n23)c1,54%,8%,x,-42%,-22%,10%
CCN1CCN(CC#CCOc2ccccc2OC)CC1,u,u,7%[2.29 µM],-47%[0.501 µM],0.79µM*,22µM*
O=Cc1ccsc1B(O)O,19%,16%,x,x,-10%,x
O=C(NCCc1ccc(Cl)cc1)c1c2c(nc3ccccc13)C(=O)N(C1CCCCC1)C2,32%,x,x,13%[59 µM],-8%,-4%
O=C(CCN1CCOCC1)NNC(=S)NC(=O)c1ccccc1,28%,45µM*,x,11µM*,18µM*,x
COc1cc(C2CC(=O)c3c([nH]c(C(=O)OC4CCCCC4)c3C)C2)cc(OC)c1OC (configuration not stated),19%,x,x,-1%[59 µM],-7%,-27%
CCCn1cc(S(=O)(=O)c2ccccc2)c(=O)c2cc(CC)ccc21,46%,1%,x,-17%,-6%,-15%
NC(=O)c1ccsc1N,x,20µM*,13%,-8%[0.501 µM],x,-15%
SMILES,HP1b chromo inh,Sfp PPTase inh,L3MBTL1 block,G9a inh,JMJD2A Tudor inh,BAZ2B block
Cc1cc(CNC(=O)c2ccc(C)c([N+](=O)[O-])c2)c2ccccc2n1,22%,20%,-1%,35µM*,-8%,-35%
S=c1[nH]nc([C@@H]2C[C@H]2c2ccccc2)n1-c1ccccc1Cl,44%,24%,-4%,5µM*,u,-23%
O=C(Nc1ccc(N2CCOCC2)cc1)C1CCN(C(=O)OCc2ccccc2)CC1,5%,19%,x,40µM*,-16%,-2%
CCCCc1nc2c(c3c1C[C@H](C)OC3)CN(S(=O)(=O)c1ccc(C#N)cc1)CC2,x,-4%,x,x,x,x
O=C(CC1CCCCC1)Nc1ccccc1-c1ccccc1,34%,25%,-1%,-14%[59 µM],-4%,2%
O=C(OCC#CCSc1nnc(-c2cccc3ccccc23)o1)c1cccc(F)c1,x,x,x,x,40%,x
Cc1cccc(N2CCN(C(=O)Cn3nc(Cc4cccnc4)c4ccccc4c3=O)CC2)c1C,26%,x,x,3%[59 µM],u,-37%
Cc1ccc2nc(NC(=O)c3ccco3)sc2c1,22%,8%,x,-17%,2%,10%
NS(=O)(=O)c1ccc(-n2ncc3c(=O)[nH]c(SCC(=O)Nc4nccs4)nc32)cc1,11%,3%,8%,45µM*,-25%,-25%
CCOC(=O)c1cc(-c2ccccc2)n(CC(=O)Nc2ccccc2OCC)c1C,36%,x,x,-4%[59 µM],-6%,2%
Cc1cccc(NC(=O)c2cnn(-c3ccc(F)cc3)c2C2CCNCC2)c1C,10%,19%,x,35µM*,-20%,4%
O=C(CCN1CCOCC1)c1ccc2c(c1)OCCO2,27%,-15%,42%,8.9µM*,-11%,3%
CC(C)CCOc1ccc(Cn2c(=O)oc3ccccc32)cc1,33%,x,x,15%[59 µM],10%,4%
O=C(CNC(=O)c1ccc(Br)o1)NCc1cccc(Cl)c1,25%,89µM*,x,x,-8%,-12%
COCCNC(=S)Nc1ccc2[nH]c(=O)[nH]c2c1,-2%,-11%,0%,18µM*,-10%,-22%
NC(=O)NC(=O)C(Nc1ccc(N2CCCCC2)cc1)c1ccccc1 (configuration not stated),u,-17%,x,16µM*,u,u
COCCN1CN(S(=O)(=O)c2cccc(Cl)c2)c2nc3ccccc3nc21,-7%,2%,x,45µM*,-34%,-33%
Cc1[nH]c2ccc(-c3n[nH]c(=S)n3-c3ccccc3)cc2c1C,u,-11%,-7%,1.6µM*,56µM*,-10%
COc1ccc(OCc2n[nH]c(=S)n2-c2ccc(C)cc2)cc1,7%,-23%,-12%,u,u,-32%
COc1ccc(-c2csc(NC(=O)CC(NC(C)=O)c3ccccc3)n2)cc1OC (configuration not stated),26%,27%,x,25µM*,-21%,79µM*
